# Laboratory results reported in PubChem BioAssay (NCATS).
# Unmarked numbers belong to inactive results. Records with an inconclusive call do not appear. Where a call stands in place of a potency, no number is given. Calls of active or inactive are those of the source. Unless noted, the call rests on the fitted dose curve; in most records, active means well fitted curve in the direction sought with a large enough effect; inconclusive means small, poorly fitted or top-dose-only effect, or another doubt; inactive means no such curve, though single readings can be large; an effect the other way counts as inactive or inconclusive.
# Key:
# [1] = target: Rap guanine nucleotide exchange factor 3 (Homo sapiens) (UniProt O95398); assay: Confirmatory qHTS for antagonist of cAMP-regulated guanine nucleotide exchange factor 3 (EPAC1) (AID 1645880); conditions: EPAC1 Rap1B-BODIPY-GDP exchange, fluorescence; activity, negative = inhibition: at 115 µM (top of the series); further: nearly all actives have a fitted effect of over 55% in size; further: potency means the concentration at half of the fitted maximal effect
# Sequence of Rap guanine nucleotide exchange factor 3 (Homo sapiens) (O95398 whole entry, looked up): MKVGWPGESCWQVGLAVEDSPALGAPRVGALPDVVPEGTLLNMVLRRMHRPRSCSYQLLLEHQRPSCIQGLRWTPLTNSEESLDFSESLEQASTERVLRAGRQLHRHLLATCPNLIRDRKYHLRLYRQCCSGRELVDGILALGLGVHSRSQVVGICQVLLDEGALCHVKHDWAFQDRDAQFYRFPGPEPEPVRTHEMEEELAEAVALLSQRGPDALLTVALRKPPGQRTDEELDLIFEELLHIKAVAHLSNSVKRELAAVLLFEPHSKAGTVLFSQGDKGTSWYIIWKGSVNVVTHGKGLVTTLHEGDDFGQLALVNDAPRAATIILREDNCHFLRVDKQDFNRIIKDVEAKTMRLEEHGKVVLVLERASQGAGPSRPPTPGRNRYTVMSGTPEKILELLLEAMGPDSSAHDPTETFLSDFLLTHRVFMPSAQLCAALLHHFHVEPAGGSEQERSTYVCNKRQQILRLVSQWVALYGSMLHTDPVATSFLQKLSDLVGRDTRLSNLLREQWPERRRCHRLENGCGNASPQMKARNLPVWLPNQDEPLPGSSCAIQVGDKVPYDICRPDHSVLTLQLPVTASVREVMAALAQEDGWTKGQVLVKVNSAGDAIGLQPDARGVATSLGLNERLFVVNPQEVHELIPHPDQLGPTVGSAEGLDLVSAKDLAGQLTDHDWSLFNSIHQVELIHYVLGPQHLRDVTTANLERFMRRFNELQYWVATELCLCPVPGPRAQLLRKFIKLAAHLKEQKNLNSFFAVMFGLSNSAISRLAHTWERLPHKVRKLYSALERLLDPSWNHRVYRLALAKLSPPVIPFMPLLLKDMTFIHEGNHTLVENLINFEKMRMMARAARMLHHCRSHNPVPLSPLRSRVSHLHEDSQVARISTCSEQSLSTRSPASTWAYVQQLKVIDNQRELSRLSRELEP
# Procedure, shortened: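 Nucleotide exchange uses 100 nM EPAC1, 250 nM RAP1B-BODIPY-GDP and 50 uM GDP, with compounds in a concentration-titration series. After 5 min at room temperature, fluorescence (480 nm ex/540 nm em) is read every 5 min for 30 min. Data are normalized to control ATA and DMSO.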
# [2] = target: Rap guanine nucleotide exchange factor 3 (Homo sapiens) (UniProt O95398); assay: Confirmatory qHTS for agonist of cAMP-regulated guanine nucleotide exchange factor 3 (EPAC1) (AID 1645881); further: nearly all actives have a fitted effect of over 75% in size; further: potency means the concentration at half of the fitted maximal effect;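 on activation: EPAC1 catalysed release of BODIPY-GDP from Rap1B seen as fluorescence loss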
# [3] = target: Rap guanine nucleotide exchange factor 4 (Homo sapiens) (UniProt Q8WZA2); assay: Confirmatory qHTS for agonist of cAMP-regulated guanine nucleotide exchange factor 4 (EPAC2) (AID 1645884);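 further: nucleotide exchange releases bodipy-GDP from Rap1 and this lowers its fluorescence; nearly all actives have a fitted effect of over 65% in size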; further: potency means the concentration at half of the fitted maximal effect
# Sequence of Rap guanine nucleotide exchange factor 4 (Homo sapiens) (Q8WZA2 whole entry, looked up): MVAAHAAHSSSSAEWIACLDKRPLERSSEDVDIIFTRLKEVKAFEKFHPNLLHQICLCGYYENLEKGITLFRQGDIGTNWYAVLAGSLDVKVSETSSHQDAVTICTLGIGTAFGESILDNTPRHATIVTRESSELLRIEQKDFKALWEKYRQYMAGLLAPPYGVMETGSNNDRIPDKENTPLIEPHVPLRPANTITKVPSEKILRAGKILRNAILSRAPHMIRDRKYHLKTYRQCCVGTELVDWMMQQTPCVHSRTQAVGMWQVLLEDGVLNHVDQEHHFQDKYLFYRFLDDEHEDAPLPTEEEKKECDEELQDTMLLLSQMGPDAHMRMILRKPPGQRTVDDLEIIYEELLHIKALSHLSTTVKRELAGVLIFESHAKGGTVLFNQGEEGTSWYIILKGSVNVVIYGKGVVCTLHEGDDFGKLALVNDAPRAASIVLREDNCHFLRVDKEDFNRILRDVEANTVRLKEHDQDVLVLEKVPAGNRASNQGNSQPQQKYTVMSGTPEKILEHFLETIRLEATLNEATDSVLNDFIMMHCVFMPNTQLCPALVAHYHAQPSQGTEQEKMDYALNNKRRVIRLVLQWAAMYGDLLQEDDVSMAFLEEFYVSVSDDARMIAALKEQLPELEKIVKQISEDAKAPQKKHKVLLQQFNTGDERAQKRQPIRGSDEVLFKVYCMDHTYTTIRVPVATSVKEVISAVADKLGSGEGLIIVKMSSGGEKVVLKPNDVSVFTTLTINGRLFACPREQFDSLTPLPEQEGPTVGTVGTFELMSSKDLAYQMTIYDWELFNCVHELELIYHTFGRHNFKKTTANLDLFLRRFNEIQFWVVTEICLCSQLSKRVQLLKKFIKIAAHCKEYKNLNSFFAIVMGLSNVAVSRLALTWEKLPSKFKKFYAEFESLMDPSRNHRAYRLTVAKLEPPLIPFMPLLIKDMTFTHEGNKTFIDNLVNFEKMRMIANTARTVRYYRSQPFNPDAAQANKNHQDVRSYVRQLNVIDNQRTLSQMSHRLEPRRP
# [4] = target: Rap guanine nucleotide exchange factor 4 (Homo sapiens) (UniProt Q8WZA2); assay: Confirmatory qHTS for antagonist of cAMP-regulated guanine nucleotide exchange factor 4 (EPAC2) (AID 1645885); further: nearly all actives have a fitted effect of over 25% in size; further: potency means the concentration at half of the fitted maximal effect
# [5] = target: Rap guanine nucleotide exchange factor 3 (Homo sapiens) (UniProt O95398); assay: Counterscreen qHTS for agonist of cAMP-regulated guanine nucleotide exchange factor 3 (EPAC1) (AID 1645889); further: nearly all actives have a fitted effect of over 40% in size; further: potency means the concentration at half of the fitted maximal effect
# Procedure, shortened: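 Rap1B–BODIPY-GDP (250 nM) with 50 uM GDP; compounds pin-transferred to 9.74 nM–152 uM final (activator) or from 7.32 nM upwards (inhibitor). Fluorescence Ex/Em 480/540 nm read at 5 and 30 min, then after adding cAMP or buffer, at room temperature.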
# [6] = target: Lysosomal acid glucosylceramidase (Homo sapiens) (UniProt P04062); assay: Glucocerebrosidase-p2 (AID 348; in the data active means potency below about 10 µM; further: potency means the concentration at half of the fitted maximal effect); conditions: purified GBA, blue fluorogenic substrate, 40 min
# Sequence of Lysosomal acid glucosylceramidase (Homo sapiens) (P04062 whole entry, looked up): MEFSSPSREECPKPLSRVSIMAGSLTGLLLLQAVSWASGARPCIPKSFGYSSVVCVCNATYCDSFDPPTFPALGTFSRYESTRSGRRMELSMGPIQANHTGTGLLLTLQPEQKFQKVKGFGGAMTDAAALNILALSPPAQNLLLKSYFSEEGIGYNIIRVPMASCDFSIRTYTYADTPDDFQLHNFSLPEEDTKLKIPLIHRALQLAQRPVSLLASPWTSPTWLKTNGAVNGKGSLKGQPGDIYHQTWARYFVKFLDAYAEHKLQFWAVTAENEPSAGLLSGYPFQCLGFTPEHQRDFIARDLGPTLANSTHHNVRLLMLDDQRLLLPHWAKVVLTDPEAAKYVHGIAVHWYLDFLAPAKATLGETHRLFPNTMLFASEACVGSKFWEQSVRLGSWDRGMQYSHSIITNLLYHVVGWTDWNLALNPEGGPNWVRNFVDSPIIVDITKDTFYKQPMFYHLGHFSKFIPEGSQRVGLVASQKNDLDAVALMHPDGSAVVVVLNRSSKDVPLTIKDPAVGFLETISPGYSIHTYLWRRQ
# Procedure, shortened: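 Compounds titrated from 0.6 nM upwards against 0.2 nM enzyme in pH 5.9 citric acid/KH2PO4, taurocholate, tween-20; blue fluorogenic substrate 80 uM, 40 min room temperature, stopped and read Ex 365/Em 440 for AC50.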
# [7] = AP1 Signaling Pathway (AID 357; active means well fitted curve in either direction with a large enough effect, not every such curve was filed as active;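 further: ME-180 reporter cells stimulated with EGF at its EC50 level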); conditions: ME-180 (cervical carcinoma) AP-1-bla reporter, EGF-induced, beta-lactamase ratio, 5 h; at 7.69 µM (top of the series) unless noted
# Procedure, shortened: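 Modulation of EGF-driven AP-1 transcription was assessed with a beta-lactamase reporter in ME-180 cells. Compound and EC50 EGF were co-incubated 5 hours at 37 °C before 2.5-hour CCF4 loading at room temperature and dual-emission reading.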
# [8] = target: Cytochrome P450 1A2 (Homo sapiens) (UniProt P05177); assay: p450-cyp1a2 (AID 410; calls by dose curve; further: potency means the concentration at half of the fitted maximal effect)
# Sequence of Cytochrome P450 1A2 (Homo sapiens) (P05177 whole entry, looked up): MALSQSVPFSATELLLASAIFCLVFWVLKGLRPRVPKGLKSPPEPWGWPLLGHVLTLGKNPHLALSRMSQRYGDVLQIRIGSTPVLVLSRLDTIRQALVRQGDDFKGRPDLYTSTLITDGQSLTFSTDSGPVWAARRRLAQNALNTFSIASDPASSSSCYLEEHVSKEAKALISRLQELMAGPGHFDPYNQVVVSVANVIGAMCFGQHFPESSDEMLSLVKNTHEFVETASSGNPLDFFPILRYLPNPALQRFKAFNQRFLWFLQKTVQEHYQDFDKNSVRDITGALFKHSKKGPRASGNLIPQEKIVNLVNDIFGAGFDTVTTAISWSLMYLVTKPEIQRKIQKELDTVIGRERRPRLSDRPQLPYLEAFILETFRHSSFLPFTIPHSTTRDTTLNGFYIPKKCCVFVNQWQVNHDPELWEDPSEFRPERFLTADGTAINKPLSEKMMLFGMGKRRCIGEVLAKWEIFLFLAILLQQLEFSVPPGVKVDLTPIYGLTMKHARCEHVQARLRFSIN
# Procedure, shortened: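 Human CYP1A2 (20nM) demethylated Luciferin-ME at its Km (100uM) in 100mM KPO4. After 10 min compound preincubation, NADPH regeneration ran the reaction 60 min at room temperature. Luciferin was read by luminescence, normalized to 57 uM furafylline.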
# [9] = target: Glucocorticoid receptor (Homo sapiens) (UniProt P04150); assay: GR-EFC Redistribution (AID 451; calls by dose curve; further: potency means the concentration at half of the fitted maximal effect); conditions: CHO-K1 GR-EFC translocation, beta-gal luminescence, 2 h
# Sequence of Glucocorticoid receptor (Homo sapiens) (P04150 whole entry, looked up, the tested form may be a part): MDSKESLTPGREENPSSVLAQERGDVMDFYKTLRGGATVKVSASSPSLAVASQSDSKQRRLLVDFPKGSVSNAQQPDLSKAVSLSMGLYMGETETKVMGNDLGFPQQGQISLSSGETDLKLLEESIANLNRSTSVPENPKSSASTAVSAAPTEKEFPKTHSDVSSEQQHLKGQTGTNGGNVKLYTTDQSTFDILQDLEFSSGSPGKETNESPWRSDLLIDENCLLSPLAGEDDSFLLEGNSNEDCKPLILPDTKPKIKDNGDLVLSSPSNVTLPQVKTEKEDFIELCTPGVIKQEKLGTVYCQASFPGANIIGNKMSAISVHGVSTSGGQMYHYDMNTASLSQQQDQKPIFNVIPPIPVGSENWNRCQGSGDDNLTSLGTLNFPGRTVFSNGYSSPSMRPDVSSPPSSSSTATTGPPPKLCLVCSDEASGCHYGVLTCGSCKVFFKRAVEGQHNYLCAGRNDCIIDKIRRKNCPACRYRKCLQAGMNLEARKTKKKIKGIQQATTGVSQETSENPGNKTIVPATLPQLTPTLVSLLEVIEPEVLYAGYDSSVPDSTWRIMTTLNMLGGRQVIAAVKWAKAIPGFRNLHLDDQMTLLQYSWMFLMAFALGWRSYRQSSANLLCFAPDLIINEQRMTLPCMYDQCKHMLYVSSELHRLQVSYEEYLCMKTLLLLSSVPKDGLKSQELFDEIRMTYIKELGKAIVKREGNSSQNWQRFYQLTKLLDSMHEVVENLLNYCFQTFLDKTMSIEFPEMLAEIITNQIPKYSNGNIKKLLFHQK
# Procedure, shortened: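 CHO-K1 cells expressing nuclear EA and GR-ED fragments of b-gal; compounds titrated up to 46 uM final, 2 h at 37 C. GR nuclear translocation read as complemented b-gal luminescence after 1 h RT detection.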
# [10] = target: 3',5'-cyclic-AMP phosphodiesterase 4B (Homo sapiens) (UniProt Q07343); assay: qHTS Assay for Inhibitors of PDE-IV (AID 607; active means well fitted activation curve with a large enough effect in the main read-out, with a control signal flat, not every such curve was filed as active)
# Sequence of 3',5'-cyclic-AMP phosphodiesterase 4B (Homo sapiens) (Q07343 whole entry, looked up): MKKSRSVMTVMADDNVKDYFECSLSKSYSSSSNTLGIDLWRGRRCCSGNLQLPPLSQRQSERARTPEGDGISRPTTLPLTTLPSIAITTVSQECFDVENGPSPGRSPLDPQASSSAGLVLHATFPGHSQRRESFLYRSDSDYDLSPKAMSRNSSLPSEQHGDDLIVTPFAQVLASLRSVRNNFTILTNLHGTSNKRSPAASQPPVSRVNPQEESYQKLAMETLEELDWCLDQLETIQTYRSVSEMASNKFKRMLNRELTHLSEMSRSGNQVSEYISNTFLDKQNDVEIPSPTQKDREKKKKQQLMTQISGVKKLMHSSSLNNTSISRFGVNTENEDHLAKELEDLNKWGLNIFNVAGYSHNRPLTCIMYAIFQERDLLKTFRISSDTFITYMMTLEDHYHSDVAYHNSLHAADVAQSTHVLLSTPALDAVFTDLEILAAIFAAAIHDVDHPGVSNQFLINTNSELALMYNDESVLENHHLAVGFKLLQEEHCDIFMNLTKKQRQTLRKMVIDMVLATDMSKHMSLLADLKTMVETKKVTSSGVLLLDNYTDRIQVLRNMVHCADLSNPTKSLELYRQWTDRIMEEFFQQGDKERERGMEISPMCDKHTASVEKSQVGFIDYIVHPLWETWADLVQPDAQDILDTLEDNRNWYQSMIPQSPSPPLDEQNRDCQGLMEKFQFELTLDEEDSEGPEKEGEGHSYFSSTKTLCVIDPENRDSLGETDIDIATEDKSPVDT
# Procedure, shortened: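 Cell-based read-out of cAMP via a modified cyclic nucleotide-gated channel and membrane potential dye (535/590 nm) in HEK293 cells expressing PDE4 endogenously. Compounds tested up to 22.9 uM final; 100 uM RO 20-1724 reference.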
# [11] = target: Tumor susceptibility gene 101 protein (Homo sapiens) (UniProt Q99816); assay: qHTS Assay for Iinhibitors of HIV-1 Budding by Blocking the Interaction of PTAP/TSG101: Hit Validation (AID 651600); further: potency means the concentration at half of the fitted maximal effect; nearly all actives have a fitted effect of over 70% in size
# Sequence of Tumor susceptibility gene 101 protein (Homo sapiens) (Q99816 whole entry, looked up, the tested form may be a part): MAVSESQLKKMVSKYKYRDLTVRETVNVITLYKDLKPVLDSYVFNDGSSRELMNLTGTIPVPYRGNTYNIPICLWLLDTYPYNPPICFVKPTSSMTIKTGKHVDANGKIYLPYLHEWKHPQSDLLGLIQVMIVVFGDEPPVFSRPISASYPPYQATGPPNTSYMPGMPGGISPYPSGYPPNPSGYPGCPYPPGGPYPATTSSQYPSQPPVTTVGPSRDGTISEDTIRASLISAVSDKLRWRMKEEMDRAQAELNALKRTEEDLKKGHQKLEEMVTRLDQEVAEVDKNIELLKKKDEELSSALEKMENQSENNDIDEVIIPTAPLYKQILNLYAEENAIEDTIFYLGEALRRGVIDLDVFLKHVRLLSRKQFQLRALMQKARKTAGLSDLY
# Procedure, shortened: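 Fluorescence polarization binding assay: Tsg101 binding domain (10 uM) mixed with compounds and FITC-labeled PTAP peptide (50 nM) in HEPES pH 7.5, 0.15 M NaCl, 0.01% Tween 20, EDTA, TCEP; 20 min at r.t.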
structure (smiles),measurement,setting,value
CC(=O)c1cc(CC(=O)N2CCc3c([nH]c4ccccc34)C2c2ccccn2)cs1 (stereo not given),Potency,[1],inactive
same,Potency,[2],inactive
same,Potency,[3],inactive
same,Potency,[4],inactive
same,Potency,[5],inactive
O=C1C(Cc2ccccc2)SC(=Nc2ccccc2)N1c1ccccc1 (stereo not given),Potency,[1],inactive
same,Potency,[2],inactive
same,activation,[3],"1.92% [at 17.1 µM, percent relative to cAMP agonist control]"
same,Potency,[4],inactive
same,activation,[5],18.1% [at 30.8 µM]
O=C(CSc1nnnn1-c1ccccc1)Nc1ccc(Cl)cn1,Potency,[1],inactive
same,Potency,[2],inactive
same,Potency,[3],inactive
same,Potency,[4],inactive
same,Potency,[5],inactive
Cc1ccc(C)c(NC(=O)COC(=O)COc2cccc3c2OC(C)(C)C3)c1,Potency,[1],inactive
same,Potency,[2],inactive
same,activation,[3],"-3.91% [at 17.1 µM, percent relative to cAMP agonist control]"
same,Potency,[4],inactive
same,activation,[5],3.82% [at 30.8 µM]
CCOC(=O)c1c(-c2ccc(-c3ccccc3)cc2)csc1NC(=O)CCC(=O)O,Potency,[1],42.6 µM (active)
same,Potency,[2],inactive
same,Potency,[3],inactive
same,Potency,[4],inactive
same,Potency,[5],inactive
COc1ccc(-c2c(-c3ccccc3OC)oc3ccccc23)cn1,Potency,[1],inactive
same,Potency,[2],inactive
same,activation,[3],"1.88% [at 17.1 µM, percent relative to cAMP agonist control]"
same,Potency,[4],inactive
same,activation,[5],7.21% [at 30.8 µM]
C/C=C/C(=O)Nc1cccc(C2=NOC3(C2)C[C@@H](C(N)=O)N(C(=O)/C(C)=C/C)C3)c1 (stereo not given in full),Potency,[1],inactive
same,Potency,[2],inactive
same,Potency,[3],inactive
same,Potency,[4],inactive
same,Potency,[5],inactive
CC(=O)Nc1cccc(/C(C)=N/Nc2ccc(S(=O)(=O)Nc3ccccc3C(=O)O)cc2[N+](=O)[O-])c1,Potency,[1],21.3 µM (active)
same,Potency,[2],inactive
same,Potency,[3],inactive
same,Potency,[4],inactive
same,Potency,[5],inactive
Cn1c(N)c(C(=O)COC(=O)CCOc2ccc(C(C)(C)C)cc2)c(=O)n(C)c1=O,Potency,[1],inactive
same,Potency,[2],inactive
same,Potency,[3],inactive
same,Potency,[4],inactive
same,Potency,[5],inactive
O=C(c1ccco1)N1CCC2(CC1)CN(c1cccc(-c3ccccc3)c1)C2,Potency,[6],> 11.4 µM
same,"activity change, negative = inhibition",[7],-23.1%
same,Potency,[8],7.94 µM (active)
same,Potency,[9],> 46 µM
same,Potency,[10],inactive
same,Potency,[1],inactive
same,Potency,[2],inactive
same,Potency,[3],inactive
same,Potency,[4],inactive
Cc1cc(OC(C)C(=O)NCc2ccccn2)c2c(C)c(Cc3ccccc3)c(=O)oc2c1 (stereo not given),Potency,[1],47.8 µM (active)
same,Potency,[2],inactive
same,Potency,[3],inactive
same,Potency,[4],inactive
same,Potency,[5],inactive
O=C1c2cccc3c(O)ccc(c23)C(=O)N1Cc1ccccc1,Potency,[11],2.59 µM (active)
same,Potency,[1],inactive
same,Potency,[2],89.1 µM (active)
same,Potency,[3],100 µM (active)
same,Potency,[4],75.7 µM (active)
same,Potency,[5],39.8 µM (active)
